Bioassay records from PubChem.
AHR activator: activators of human aryl hydrocarbon receptor | AID 2796 | activation, % at 5 µM | P35869 | AHR-responsive luciferase reporter cells, luminescence | 320,000 compounds, 2.5% hits; in the data active = activation above about 47%
A3G deaminase: inhibitors of human APOBEC3G DNA deaminase; Q9HC16; recombinant A3G, ssDNA deamination FAM/TAMRA fluorescence; inhibition, % at 20 µM; 330,000 compounds, 0.28% hits; AID 493012;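 active = inhibition of at least 40% at 20 µM, with no more than 30% in the related APOBEC3A deaminase screen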
APOBEC3A inh: inhibitors of human APOBEC3A DNA deaminase; recombinant A3A, FAM/TAMRA ssDNA deamination fluorescence; P31941; 330,000 compounds, 0.41% hits; inhibition, % at 20 µM; AID 493011;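 active = at least 40% inhibition at 20 µM here, with at most 30% in a related deaminase screen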
NTR1 agonist: NTR1 (human) agonism; P30989; NTR1-U2OS beta-arrestin-GFP spot imaging, agonist mode; activation, % at 20 µM; 330,000 compounds, 0.17% hits; AID 493036;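 active = activation at or above 40% of the spot to cytoplasm intensity ratio, with at least 20 cells analyzed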
Target sequence (P30989 whole entry, looked up): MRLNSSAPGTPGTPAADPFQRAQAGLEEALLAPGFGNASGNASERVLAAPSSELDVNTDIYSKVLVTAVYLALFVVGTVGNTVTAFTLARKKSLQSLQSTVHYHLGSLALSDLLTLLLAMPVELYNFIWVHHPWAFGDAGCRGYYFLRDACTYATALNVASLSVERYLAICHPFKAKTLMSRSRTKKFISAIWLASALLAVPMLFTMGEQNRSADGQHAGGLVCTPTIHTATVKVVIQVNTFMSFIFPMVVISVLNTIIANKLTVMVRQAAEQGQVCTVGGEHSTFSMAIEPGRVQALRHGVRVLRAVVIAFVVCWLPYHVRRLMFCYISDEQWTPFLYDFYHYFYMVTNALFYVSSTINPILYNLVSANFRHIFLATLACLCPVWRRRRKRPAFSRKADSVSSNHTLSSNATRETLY
Hits are given with their value; n = inactive; x = not tested or not shown. Sampled rows, rich in hits. Any-hit rate of the full collection: about 3.2%.

SMILES	AHR activator	A3G deaminase	APOBEC3A inh	NTR1 agonist
O=Nc1c(O)[nH]c2ccc(F)cc12	n	n	n	n
COc1cccc(Nc2nnc(SCC3CCCCO3)s2)c1 (stereo not drawn)	50.6	n	n	n
Oc1[nH]c2ccccc2c1N=Nc1ccccc1F	53.6	n	n	n
O=C1CC(CC(=O)N/N=C/c2ccccc2[N+](=O)[O-])=NN1	47.4	n	n	n
Cc1cc2ccccc2n2c(SCC(=O)Nc3ccc(S(=O)(=O)N4CCC(C)CC4)cc3)nnc12	n	n	n	n
O=C(OCc1cccc([N+](=O)[O-])c1)c1ccc2ccccc2n1	n	n	n	n
Cc1c(C(=O)N2CCc3ccccc3C2)oc2ccccc12	59	n	n	n
CC(C)(C)C(=O)Nc1cccc(S(=O)(=O)NC2=NCCC2)c1	n	n	n	n
COCCN(CCOC)C(=O)c1ccc(NS(=O)(=O)c2ccc3[nH]c(=O)[nH]c3c2)cc1	n	n	n	n
COc1ccc(-c2nn3c(C4CCCCC4)nnc3s2)cc1OC	n	n	n	n
CCOc1ccc(NC(=O)Nc2cc(-c3ccccc3)sc2C(=O)OC)cc1	47	n	n	n
NCCNC[C@@H]1COC2(CCCCCCCCCCC2)O1	n	n	n	n
Cc1nn(-c2ccc(Cl)cc2)c(N)c1C(O)(CSc1nccn1C)C(F)(F)F (stereo not drawn)	48	n	n	n
COc1ccccc1NC(=O)c1ccc(COc2ccccc2OC)cc1	n	n	n	n
CC(C)C(=O)Nc1nc(-c2ccccc2)ns1	n	n	n	n
CC1=C(C(N)=O)C(c2cccs2)NC(=O)N1 (stereo not drawn)	n	n	n	n
COc1ccc(/C=N/NC(=O)c2cccc(Br)c2)cc1CSc1ccccn1	56.0	n	n	n
O=[N+]([O-])c1cccc2ccc(/C=C/c3ccc(Cl)cc3)nc12	62	n	n	n
CCN(C(=O)c1ccco1)c1nc(CC(=O)Nc2ccc(Cl)cc2)cs1	78	n	n	n
CCn1nc(C)c(CNC(=O)c2ccc(OC3CCN(Cc4ccccn4)CC3)cc2)c1C	x	n	n	n
C/C(=N\Nc1nc2ccccc2[nH]1)c1cc2ccccc2o1	54	n	n	n
O=C(Nc1ccc2ccccc2c1)N1CCCN(CCOc2ccccc2)CC1	n	n	n	n
COc1ccc(Nc2nc(N)nc(C(F)(F)F)n2)c(OC)c1	76	n	n	n
CCCC(C)C(=O)Nc1nc(C)c(-c2csc(Nc3cc(OC)ccc3OC)n2)s1 (stereo not drawn)	74	n	n	n
COc1ccc(OC)c(C(=O)Nc2ccc3[nH]ccc3c2)c1	50	n	n	n
SMILES	AHR activator	A3G deaminase	APOBEC3A inh	NTR1 agonist
N#C/C(=C\c1ccc(-c2cccc([N+](=O)[O-])c2)o1)C(=O)N1CCOCC1	n	n	n	n
Cc1cccc(C)c1OC(=O)CCN1C(=O)C2C3C=CC(C4CC34)C2C1=O (stereo not drawn)	n	n	n	n
O=C(N/N=C/c1ccco1)c1cccc(NC(=O)c2cccc(Cl)c2)c1	54.6	n	n	n
CCn1c2ccccc2c2cc(NS(=O)(=O)c3ccccc3C)ccc21	73	n	n	n
CN1c2ccccc2Sc2cc(N)ccc21	62	n	n	n
Cc1nc2ccccc2n1C1CCN(C(=O)Nc2ccccc2)CC1	n	n	n	n
Cc1cc(C(=O)COC(=O)c2ccc(CO)cc2)c(C)n1CC1COc2ccccc2O1 (stereo not drawn)	n	n	n	n
CN(c1ccccc1)c1ccc(/C=C/[N+](=O)[O-])cc1	n	x	x	x
C/C(=N\Nc1cccc2cccnc12)c1ccc[nH]1	51.2	n	n	n
O=C(NC1CC1)C(=O)c1c[nH]c2ccccc12	63	n	n	n
c1ccc(-c2nc(NC3CCCC3)c3ccccc3n2)cc1	53	n	n	n
FC(F)(F)c1ccc(/C=N/n2c(COc3ccccc3)n[nH]c2=S)cc1	n	n	n	n
COc1ccc(/C=N\NC(=O)c2cccc(F)c2)cc1COc1ccccc1	63.9	n	n	n
CCC(=O)Nc1cccc(C2=NOC3(C2)C[C@@H](C(N)=O)N(C(=O)c2ccccc2C(=O)c2ccccc2)C3)c1 (stereo partly drawn)	n	n	n	n
COc1cc(OC)cc(-c2c(-c3cccs3)c3cc(-c4ccn[nH]4)ccc3n2C)c1	64	n	n	n
CCCCC(=O)NC(=S)Nc1ccc(S(=O)(=O)N2CCCC2)cc1	n	n	n	n
C(=N\Nc1nc2ccccc2[nH]1)/c1cccs1	74.0	n	n	n
O=C(NCCc1ccc(Cl)cc1)c1ccc(S(=O)(=O)N2CCCC2)cc1	n	n	n	n
Cc1nc(N2CCCCC2)c2sc(=S)n(C)c2n1	n	n	n	n
COc1ccc(NC(=O)N(C)C[C@H]2Oc3ccc(NC(=O)NC4CCCCC4)cc3C(=O)N([C@H](C)CO)C[C@@H]2C)cc1	n	n	n	n
Brc1ccc(-c2cn3c(n2)SCC3)cc1	n	n	n	n
Cc1cc(NC(=O)c2sc(Nc3ccc(F)cc3)nc2N)no1	55.7	n	n	n
O=C1C=C(c2ccc(F)nc2)C[C@@H](c2ccc3c(c2)OCO3)C1	58	n	n	n
Nc1nc(CCl)nc(N(c2ccccc2)c2ccccc2)n1	n	n	n	n
Cc1ccc(O)c(NC(=O)c2ccco2)c1	n	n	n	n
SMILES	AHR activator	A3G deaminase	APOBEC3A inh	NTR1 agonist
COc1ccc(OCc2cc(C(=O)NC3CCOC(C)(C)C3)no2)c2ccccc12 (stereo not drawn)	67.1	n	n	n
Cn1ncc(C(=O)Nc2ccc(Cl)cc2)c1C(F)(F)F	n	n	n	n
O=C(CN1CCN(S(=O)(=O)c2ccc(Br)cc2)CC1)N/N=C/c1ccccc1C(=O)O	n	n	n	n
CC(=O)Nc1ccc(Nc2nc(-c3sc(NC(C)=O)nc3C)cs2)cc1	n	n	n	n
Oc1[nH]c2c(Cl)cc(Cl)cc2c1N=NC(=S)NCC1CCCO1 (stereo not drawn)	51	n	n	n
COc1ccccc1C(CNC(=O)CCNC(=O)c1ccccc1Cl)N1CCCC1 (stereo not drawn)	n	n	n	n
Cc1cccc(CSc2ncnc3nc[nH]c23)c1	n	n	n	n
Cc1nn(-c2ccccc2)c(N)c1C(O)(CSc1nccn1C)C(F)(F)F (stereo not drawn)	n	n	n	n
CC1CC1C(=O)Nc1nc(-c2cccs2)c(-c2cccs2)s1 (stereo not drawn)	78.2	n	n	n
COc1ccccc1OCCCn1c(=O)oc2ccc(C)cc21	59.7	n	n	n
Cc1nc2c(-c3ccc(Cl)cc3)cnn2c2c1CCC2	74	n	n	n
Oc1ccc(O)c(/C(=N/Nc2ccccc2)c2ccccc2)c1	n	n	n	n
C=CCOC(=O)/C=C/C(=O)NC(N)=O	n	n	n	n
Cc1ccc(NNC(=S)Nc2ccc(C(C)C)cc2)c(C)c1	66	n	n	n
COc1ccc(-c2cc3nc(C)cc(C)n3n2)cc1	n	n	n	n
CN1/C(=C\C=O)C(C)(C)c2ccccc21	64	n	n	n
